Assay outcomes as filed in PubChem.
In the library only some 2.3% were active in any assay of this set; here they are far more common.
697 NFkB inh – lowers PMA/ionomycin-induced NF-kB signal in 697 B cells. inhibition, % at 4 µM. 697 B-cell NF-kB luciferase reporter, 16 h. 330,000 tested, 0.33% active; in the data active = inhibition above about 35%
LMP1 NFkB inh – reduces LMP1-driven NF-kappaB luciferase signal; inhibition, % at 12.5 µM; LMP1-induced NF-kappaB luciferase reporter cells, luminescence; 350,000 tested, 0.69% active; in the data active = inhibition above about 41%; inconclusive = no clear call, values can overlap the other calls
Gli-Sufu block – antagonists of Gli-Sufu signaling. Sufu-KO-LIGHT fibroblasts, Gli luciferase reporter luminescence. 340,000 tested, 0.74% active. AID 588413. inhibition, % at 5 µM;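 active = inhibition above about 55%, limit read from the data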
TRPM1 prom inh – reduces MITF-dependent TRPM1 promoter luciferase signal | SK-MEL-5 TRPM1 promoter luciferase, 24 h | 330,000 tested, 0.83% active | inhibition, % at 12.5 µM;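 active = mean inhibition across replicates of 60% or more, whatever share of single replicates reaches that level; inconclusive = some that reach 60%, reason not given; inactive = mean inhibition across replicates below 60%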
Shn3 3UTR inh – inhibitors of Schnurri-3 3'UTR reporter in osteoblasts; Clone20 osteoblast Shn3 3'UTR firefly luciferase, 24 h; 360,000 tested, 0.52% active; inhibition, % at 12.5 µM; AID 588674;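 active = mean inhibition of at least 75% with every replicate also reaching 75%; inconclusive = mean inhibition at least 75% but some replicate below; inactive = mean inhibition below 75%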
Jurkat NFkB inh – inhibitors of the PMA/ionomycin-induced NF-kB reporter in Jurkat cells | PMA/ionomycin-induced NF-kB luciferase reporter, luminescence | inhibition, % at 4 µM | 330,000 tested, 0.53% active | AID 435003; in the data active = inhibition above about 50%
Jurkat NFkB conf – lowers PMA/ionomycin-induced NF-kB signal in Jurkat cells. AID 435020. shares compounds with Jurkat NFkB inh. 2,700 tested, 27% active. Jurkat NF-kB luciferase, 16 h. inhibition, % at 4 µM;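 active = inhibition reaching about 45% at 4 µM in either replicate, limit read from the data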
697 NFkB conf – lowers PMA/ionomycin-induced NF-kB signal in 697 B cells. inhibition, % at 4 µM. AID 449746. 697 B-cell NF-kB luciferase, 16 h. 2,000 tested, 35% active. shares compounds with 697 NFkB inh; in the data active = inhibition mostly above about 28%, no sharp cut-off; inactive = mostly below about 22%
Gli antag conf – confirmation of Gli-SUFU pathway antagonists. Sufu-KO-LIGHT cells, Gli luciferase reporter, luminescence. shares compounds with Gli-Sufu block. AID 602428. inhibition, % at 5 µM. 2,500 tested, 40% active;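 active = mean inhibition at 5 µM reaching about 45%, limit read from the data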
Gli cytotox – cytotoxicity counter-screen for Gli-SUFU antagonists | shares compounds with Gli-Sufu block | AID 651994 | Sufu-KO-LIGHT cells cytotoxicity, ATP luminescence | 2,500 tested, 32% active | cytotoxicity, % at 5 µM;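 active = mean cytotoxicity at 5 µM above about 25%, limit read from the data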;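 also: cells exposed to compound overnight for roughly 16 to 18 hours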
Wnt3a cs – Wnt3a reporter inhibition counter-screen; shares compounds with Gli-Sufu block; Wnt-LIGHT cells, Wnt3a-driven luciferase reporter, luminescence; inhibition, % at 6.25 µM; 2,500 tested, 20% active; AID 651995;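 active = mean inhibition above about 25%, limit read from the data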
A number is an active result; i = inactive; ? = inconclusive; nt = no result shown.

SMILES	697 NFkB inh	LMP1 NFkB inh	Gli-Sufu block	TRPM1 prom inh	Shn3 3UTR inh	Jurkat NFkB inh	Jurkat NFkB conf	Gli antag conf	Gli cytotox	Wnt3a cs	others
Cc1cccc(C(=O)Nc2nnc(SCC(=O)NC3CC3)s2)c1	i	i	i	i	i	i	nt	nt	nt	nt
Cc1nonc1C(=O)N/N=C/c1ccc([N+](=O)[O-])o1	i	i	i	i	i	i	nt	nt	nt	nt
Cc1nc2ccccc2c2c1CC(C(C)(Cl)Br)O2 (stereo not drawn)	i	i	55	i	90	56	56	58	i	i
CSCCC(=O)N(C)CC1CCCN(CCc2cccc(C(F)(F)F)c2)C1 (stereo not drawn)	i	i	i	i	i	i	nt	nt	nt	nt
O=C(CCCc1ccccc1)NCCc1ccccc1	i	i	i	i	i	i	nt	nt	nt	nt
Cc1cc(C)c(C)c(S(=O)(=O)N2CCC(C(=O)NCCCN3CCOCC3)CC2)c1C	i	i	i	i	i	i	nt	nt	nt	nt
O=C(c1ccccc1)c1cc([N+](=O)[O-])ccc1N1CCOCC1	i	i	i	i	i	51	49	56	53	i
O=C(COc1ccc2ccccc2c1)NNC(=O)Cc1ccccc1	nt	i	i	i	i	nt	nt	nt	nt	nt
CCCCCCCn1ccc(=N)cc1	89	93	84	i	i	66	74	88	35	43	697 NFkB conf=83
COc1ccc(-c2c(C#N)c(N)nc3c2CCc2ccccc2-3)cc1OC	i	nt	i	nt	nt	67	i	56	i	i
O=C(c1ccc(Cl)cc1)c1cc([N+](=O)[O-])ccc1N1CCOCC1	i	i	i	i	i	70	i	51	47	i
COc1ccc(-c2nnc(COc3ccc(Br)cc3C)o2)cc1	i	nt	i	nt	i	i	nt	nt	nt	nt
O=S(=O)(NCC1CCCO1)c1ccc(-c2ccc(S(=O)(=O)NCC3CCCO3)cc2)cc1 (stereo not drawn)	48	i	74	i	i	70	69	67	31	35	697 NFkB conf=83
COc1cccc(CNC(=O)N[C@@H](CC(C)C)C(=O)O)c1	i	i	i	i	i	i	nt	nt	nt	nt
COc1ccc(CCNc2ncnc3c2oc2ccccc23)cc1OC	47	i	73	i	i	62	57	75	28	31	697 NFkB conf=54
COc1ccc(CCNc2ncnc3sccc23)cc1OC	75	i	75	i	91	64	67	80	43	41	697 NFkB conf=92
CCC1CCCCN1C(=O)c1cc(COc2ccc3ncccc3c2)on1 (stereo not drawn)	i	i	72	i	88	58	60	72	35	i
CN1/C(=C/C=N/NC(=O)c2ccc([N+](=O)[O-])cc2)C(C)(C)c2ccccc21	i	i	i	i	i	i	nt	nt	nt	nt
COc1ccc(/C=C/C(=O)c2cc(F)ccc2OC(=O)c2ccccc2)cc1OC	i	i	i	?	i	58	61	60	49	i
CCOC(=O)c1[nH]c2ccccc2c1NC(=O)CC(C)C	i	i	i	i	i	i	nt	i	i	i
COc1ccccc1C(c1nnnn1CCc1ccccc1)N1CCCCCC1 (stereo not drawn)	i	i	i	i	i	i	nt	nt	nt	nt
Cc1cccc(/C=N/Nc2cc(N3CCOCC3)nc(N3CCOCC3)n2)c1	58	i	60	i	i	66	i	i	34	i	697 NFkB conf=i
Cn1nc(CC(=O)Nc2ccc3c(c2)OCCO3)c2ccccc2c1=O	43	i	66	i	?	52	66	68	31	41	697 NFkB conf=41
CC(C)(C)C(=O)Nc1ccc(N=Nc2ccccc2)cc1	i	i	64	i	i	i	i	54	60	82	697 NFkB conf=i
O=C(Nc1ccc2c(c1)OCO2)c1ccc(Cl)s1	i	i	i	i	i	i	i	nt	nt	nt
SMILES	697 NFkB inh	LMP1 NFkB inh	Gli-Sufu block	TRPM1 prom inh	Shn3 3UTR inh	Jurkat NFkB inh	Jurkat NFkB conf	Gli antag conf	Gli cytotox	Wnt3a cs	others
Cc1ccc2nc(NC(=O)c3ccc4c(c3)OCO4)sc2c1	i	i	i	i	i	i	i	nt	nt	nt
CCn1c(/C=C/Nc2ccccc2)[n+](CC)c2ccc(Cl)cc21	i	i	i	i	i	58	i	i	i	i
Cn1nc(C(C)(C)C)cc1C(=O)NCc1ccc(N2CCCC2=O)cc1	42	i	81	i	i	66	66	77	36	42	697 NFkB conf=57
O=C(Nc1nc2ccc(Cl)cc2s1)C1CC1	i	i	i	i	i	i	nt	nt	nt	nt
Cc1ccc(S(=O)(=O)NCc2ccncc2)cc1C	i	i	74	i	i	52	55	73	26	36
CCOC(=O)c1cc([N+](=O)[O-])sc1NC(=O)c1ccc(S(=O)(=O)N2CC3(C)CC2CC(C)(C)C3)cc1 (stereo not drawn)	i	46	71	76	i	57	i	82	27	50
O=[N+]([O-])c1ccc(Cl)c(S(=O)(=O)NCCc2ccccn2)c1	i	i	i	i	i	i	i	nt	nt	nt
Cn1nc(CC(=O)Nc2ccc(N3CCN(C(=O)OC(C)(C)C)CC3)cc2)c2ccccc2c1=O	46	i	66	i	nt	55	53	78	39	37	697 NFkB conf=i
COc1cc(NC(=O)c2cccc(F)c2)cc(OC)c1OC	i	i	i	i	i	i	nt	nt	nt	nt
COC(=O)c1ccccc1NC(=O)c1sc(Cl)nc1C	i	i	i	i	i	i	nt	nt	nt	nt
CC(=O)N1c2ccc(S(=O)(=O)N3CCC(C(=O)Nc4cccc(C)c4)CC3)cc2CC1C (stereo not drawn)	i	i	i	i	i	i	nt	nt	nt	nt
Cc1cc2cc(CNS(=O)(=O)N(C)C)ccc2[nH]1	i	i	i	nt	i	i	nt	nt	nt	nt
Cc1ccc(-c2nc3cc(C)ccc3o2)cc1	i	i	i	i	i	i	i	nt	nt	nt	697 NFkB conf=i
Cc1ccc(-c2noc(-c3ccccc3Br)n2)cc1	i	i	i	i	i	i	i	nt	nt	nt	697 NFkB conf=i
COC(=O)[C@@H]1CC[C@H](C)[C@@H](c2ccc(C)cc2)N1C(=O)c1ccc(/C=N/OC[C@@H](O)[C@H]2O[C@@H]3OC(C)(C)O[C@@H]3[C@H]2O)cc1	i	nt	nt	nt	nt	i	nt	nt	nt	nt
O=C(c1cc(COc2cccc3cnccc23)on1)N1CCCC(CCCO)C1 (stereo not drawn)	56	i	80	i	i	55	77	74	29	i	697 NFkB conf=101
Cn1nc(C(C)(C)C)cc1C(=O)NCc1cc(F)cc2c1OCOC2	i	i	58	i	i	65	60	70	26	37
O=C(Nc1ccc(N2CCCC2)cc1)c1cccc(Cl)c1	i	i	i	i	i	i	nt	nt	nt	nt	697 NFkB conf=i
